# Laboratory results: the supplement of paper PMC4840960
# ± gives the standard deviation of the averaged measurements.
# Test system: E18 rat cortical neuron-glia co-culture
# Test: fiber score / MBP score (myelination specific beyond OL differentiation) (ratio); higher = more myelination-specific MBP alignment
# Conditions: 5 µM; treatment time: 8 days (DIV5-DIV13)
# Procedure, shortened: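 Papain-dissociated primary E18 rat cortical co-cultures, plated at 20,000 cells/well on poly-d-lysine/laminin 96-well plates, were exposed to library compounds at 1 or 5 µM in myelination medium between DIV5 and DIV13. Following fixation in 4 % paraformaldehyde, cultures were stained for MBP, Olig2 and DAPI, and four 10X fields per well were analysed in duplicate wells. Values are the ratio of fiber score (continuous MBP fiber length per Olig2+ nucleus) to MBP score (thresholded MBP area × intensity per Olig2+ nucleus).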
row,SMILES,fiber score / MBP score
1,Cc1nc2n(c(=O)c1CCN1CCC(c3noc4cc(F)ccc34)CC1)CCCC2 [Risperidone],0.565
2,CN(C)CCCSc1ccccc1NC(=O)/C=C/c1ccccc1 [Cinanserin],0.995
3,CCCOc1ccc(C(=O)OCCN(CC)CC)cc1N [Proxymetacaine],0.433
4,CC(=O)OCC(CCn1cnc2cnc(N)nc21)COC(C)=O [Famciclovir],0.977
5,CN(C)CC/C=C1/c2ccccc2COc2ccc(CC(=O)O)cc21 [Olopatadine],0.936
6,Nc1nc(Cl)nc2c1ncn2[C@@H]1O[C@H](CO)[C@@H](O)[C@H]1O [2-Chloroadenosine],0.764
7,CCOC(=O)[C@H](CCc1ccccc1)N[C@@H](C)C(=O)N1Cc2ccccc2C[C@H]1C(=O)O [Quinapril],0.825
8,O=C1c2c(O)cc(O)cc2O[C@H](c2ccc(O)c(O)c2)[C@H]1O [Distylin],1.16
9,COc1ccc2[nH]c([S+]([O-])Cc3ncc(C)c(OC)c3C)nc2c1 (centres undefined) [Omeprazole],0.73
10,CO[C@H]1/C=C/O[C@@]2(C)Oc3c(C)c(O)c4c(c3C2=O)C2=NC3(CCN(CC(C)C)CC3)NC2=C(NC(=O)/C(C)=C\C=C\[C@H](C)[C@H](O)[C@@H](C)[C@@H](O)[C@@H](C)[C@H](OC(C)=O)[C@@H]1C)C4=O [Rifabutin],0.734 ± 0.12
11,CCc1ccc(CCOc2ccc(CC3SC(=O)NC3=O)cc2)nc1 (centres undefined) [Pioglitazone],0.501
12,CC(=O)OCC(=O)[C@@]1(O)CC[C@H]2[C@@H]3CCC4=CC(=O)CC[C@]4(C)[C@H]3C(=O)C[C@@]21C [Cortisone acetate],0.732
13,C[C@]12CCC(=O)C=C1CC[C@@H]1[C@@H]2[C@@H](O)C[C@@]2(C)[C@H]1CC[C@]2(O)C(=O)CO [Hydrocortisone],0.656 ± 0.11
14,O=C(O)CCNC(=O)c1ccc(/N=N/c2ccc(O)c(C(=O)O)c2)cc1 [Balsalazide],0.833
15,OCCOCCN1CCN(C2=Nc3ccccc3Sc3ccccc32)CC1 [Quetiapine hemifumarate],0.327
16,COc1cc(N)c(Cl)cc1C(=O)NC1CCN(CCCOc2ccc(F)cc2)CC1OC (centres undefined) [Cisapride],0.515
17,O=C(NCCN1CCOCC1)c1ccc(Cl)cc1 [Moclobemide],0.881

row,SMILES,fiber score / MBP score
1,CCC(=O)NS(=O)(=O)c1ccc(-c2c(-c3ccccc3)noc2C)cc1 [Parecoxib],1.01
2,COc1cc(CNC(=O)CCCC/C=C\C(C)C)ccc1O [Zucapsaicin],1.51
3,CC(C)c1ccc2oc3nc(N)c(C(=O)O)cc3c(=O)c2c1 [Amlexanox],1.05
4,NS(=O)(=O)c1cc2c(cc1C(F)(F)F)NCNS2(=O)=O [Hydroflumethiazide],0.763
5,CN(C)CCCN1c2ccccc2Sc2ccc(Cl)cc21 [Chlorpromazine],1.17
6,Cc1ncc([N+](=O)[O-])n1CC(O)CCl (centres undefined) [Ornidazole],0.686
7,Cc1cc2c(s1)Nc1ccccc1N=C2N1CCN(C)CC1 [Olanzapine],0.751
8,Cc1cn([C@H]2C=C[C@@H](CO)O2)c(=O)[nH]c1=O [Stavudine],0.637 ± 0.27
9,CC1=C(C/C=C(\C)CCC[C@H](C)CCC[C@H](C)CCCC(C)C)C(=O)c2ccccc2C1=O [Phylloquinone],0.723
10,CCOC(=O)c1ncn2c1CN(C)C(=O)c1cc(F)ccc1-2 [Flumazenil],0.835
11,CCc1oc2ccccc2c1C(=O)c1cc(Br)c(O)c(Br)c1 [Benzbromarone],0.919
12,C[C@H]1COc2c(C3(N)CC3)c(F)cc3c(=O)c(C(=O)O)cn1c23 [Pazufloxacin],1.19
13,O=C(O)CCc1nc(-c2ccccc2)c(-c2ccccc2)o1 [Oxaprozin],0.752
14,CCc1cccc2c3c([nH]c12)C(CC)(CC(=O)O)OCC3 (centres undefined) [Etodolac],1.38
15,CCN1CCCC1CNC(=O)c1cc(S(N)(=O)=O)ccc1OC (centres undefined) [Sulpiride],0.751
16,CC1(C)O[C@@H]2C[C@H]3[C@@H]4C[C@H](F)C5=CC(=O)C=C[C@]5(C)[C@@]4(F)[C@@H](O)C[C@]3(C)[C@]2(C(=O)CO)O1 [Fluocinolone Acetonide],0.825
17,CC(=O)O[C@H]1C[C@@H]2CC[C@@H]3[C@H](CC[C@@]4(C)[C@H]3C[C@H]([N+]3(C)CCCCC3)[C@@H]4OC(C)=O)[C@@]2(C)C[C@@H]1N1CCCCC1 [Vecuronium Bromide],0.791
